Source: PubChem BioAssay
Epigenetic reg = derepresses silenced GFP reporter in murine cells. murine LDR cells, GFP reporter derepression, 30 h. Potency, µM (top dose mostly 53.9 µM), for inactives: at the top dose GFP activation, most hits filed as activators. hit rate 0.2% among 280,000. AID 1865; active = well fitted activation curve with a large enough effect; inconclusive = small, poorly fitted or top-dose-only effect; note: potency is the fitted concentration of half-maximal effect; % of control where 0% means no effect; nearly all actives have a fitted effect of over 60% in size
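Derepression of a silenced CMV-GFP reporter in murine LDR cells is scored by enumerating GFP-positive cells with a laser-scanning microplate cytometer after 30 hours of treatment at 37 C.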
Menin-MLL FL inh = displaces fluorescein MLL peptide from human menin; Fluorescence polarization, fluorescein-MLL peptide displacement from menin; FP activity change, % at 61.4 µM; 290,000 tested, under 10 active; AID 1766; active = well fitted curve in the direction sought with a large enough effect in the polarisation, not every such curve was filed as active; inconclusive = small, poorly fitted or top-dose-only effect, or effect the other way, or a change in a side signal; inactive = no such curve, though single readings can be large or run the other way; the % refers to the polarisation; note: % of control where 0% means no effect
MLL CXXC-DNA inh = MLL CXXC-DNA interaction inhibition | Q03164 | MLL-CXXC / FITC-HOXA9 DNA fluorescence polarization | Potency, µM (highest dose often 115 µM), without a hit: top-dose activity change, negative = inhibition, usual class: inhibitors | hit rate 0.037% among 290,000; active = well fitted inhibition curve with a large enough effect in the polarisation, with a control signal flat, not every such curve was filed as active; inconclusive = small, poorly fitted or top-dose-only effect, or effect the other way, or a change in a side signal; inactive = no such curve, though single readings can be large or run the other way; the % refers to the polarisation; note: potency is the fitted concentration of half-maximal effect
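Fluorescence polarization: 7 uM MLL-CXXC (stock) preincubated 5 min with compounds, then 50 nM fluorescein-HOX-A9 DNA (stock) added; 30 min ambient. Buffer 50 mM Tris-HCl pH 7.5, 50 mM NaCl, 1 mM DTT, 0.05% BSA.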
PINK1 expr mod = modulators of PINK1 expression | PINK1 immunofluorescence, high-content cytometry, 24 h | Potency, µM (doses to about 76.6 µM), for the others: top-dose activation (PINK1 increase), most hits filed as activators | hit rate 0.2% among 410,000 | AID 624263; active = well fitted activation curve with a large enough effect; inconclusive = small, poorly fitted or top-dose-only effect; cell line not stated here; note: potency is the fitted concentration of half-maximal effect; % of control where 0% means no effect; nearly all actives have a fitted effect of over 65% in size
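Compound titrations (5 concentrations, 24 h) on a stable cell line; DMSO and CCCP controls. Endpoint: fixed-cell PINK1 immunofluorescence with mitochondrial, cell and nuclear markers, scanned by microplate cytometer.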
ClpP mod = qHTS Assay for Activators of ClpP; Potency, µM (top dose mostly 57.5 µM), inactives show top-dose activity change, negative = active; ATP-dependent Clp protease proteolytic subunit (Bacillus subtilis (strain 168)), P80244; hit rate 1.9% among 340,000; purified B. subtilis ClpP, FRET peptide cleavage, 20 min; active = well fitted falling curve with a large enough effect; inconclusive = small, poorly fitted or top-dose-only effect; inactive = no such curve, though single readings can be large or run the other way; note: potency is the fitted concentration of half-maximal effect; the source files actives as falling curves though it sought activators and does not explain the sign; nearly all actives have a fitted effect of over 65% in size
Target sequence (P80244 whole entry, looked up): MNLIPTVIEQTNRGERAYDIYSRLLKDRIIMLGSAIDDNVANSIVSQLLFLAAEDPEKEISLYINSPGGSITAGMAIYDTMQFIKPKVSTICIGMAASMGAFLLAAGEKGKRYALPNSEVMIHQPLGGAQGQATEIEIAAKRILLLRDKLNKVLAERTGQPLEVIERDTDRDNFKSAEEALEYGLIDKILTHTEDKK
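Purified B. subtilis ClpP, 10 microg/mL final in Tris/HCl pH8 with KCl, BSA, glycerol and Tween-20, cleaved an Abz/nitrotyrosine-quenched decapeptide. Fluorescence (ex 320, em 430) was read at 0 and 20 min at room temperature. Delta was normalized to 5.8 microM ADEP and DMSO/no-enzyme controls.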
Menin-MLL TR inh = displaces Texas Red mutant MLL peptide from human menin | Menin + Texas Red MLL mutant peptide, fluorescence polarization | Potency, µM (highest dose often 61.6 µM), inactives show at the top dose FP activity change, negative = inhibition, usual class: inhibitors | hit rate 0.23% among 270,000; active = well fitted inhibition curve with a large enough effect in the polarisation, with a control signal flat, not every such curve was filed as active; inconclusive = small, poorly fitted or top-dose-only effect, or effect the other way, or a change in a side signal; inactive = no such curve, though single readings can be large or run the other way; the % refers to the polarisation; note: potency is the fitted concentration of half-maximal effect; % of control where 0% means no effect
Target sequence (O00255 whole entry, looked up): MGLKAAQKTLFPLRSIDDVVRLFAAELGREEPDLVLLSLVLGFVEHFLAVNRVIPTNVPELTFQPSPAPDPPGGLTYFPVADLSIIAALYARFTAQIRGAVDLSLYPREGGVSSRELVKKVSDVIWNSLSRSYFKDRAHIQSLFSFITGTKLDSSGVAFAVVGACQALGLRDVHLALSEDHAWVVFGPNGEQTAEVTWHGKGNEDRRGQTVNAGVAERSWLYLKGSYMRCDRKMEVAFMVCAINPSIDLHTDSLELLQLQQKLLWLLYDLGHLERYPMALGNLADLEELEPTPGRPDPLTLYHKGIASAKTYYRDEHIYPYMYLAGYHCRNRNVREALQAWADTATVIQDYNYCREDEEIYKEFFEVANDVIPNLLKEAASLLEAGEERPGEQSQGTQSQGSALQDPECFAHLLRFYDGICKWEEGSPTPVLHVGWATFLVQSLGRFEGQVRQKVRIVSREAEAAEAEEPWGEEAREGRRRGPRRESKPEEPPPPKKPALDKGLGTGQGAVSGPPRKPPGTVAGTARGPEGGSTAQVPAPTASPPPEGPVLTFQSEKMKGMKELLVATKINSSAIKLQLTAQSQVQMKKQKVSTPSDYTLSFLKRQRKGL
Starred values were filed as active, the others as inactive; ? = inconclusive; . = not tested or not shown; [ ] = another dose, or the depositor's remark. Sampled rows, rich in hits. Any-hit rate of the full collection: about 1.9%.

SMILES | Epigenetic reg | Menin-MLL FL inh | MLL CXXC-DNA inh | PINK1 expr mod | ClpP mod | Menin-MLL TR inh
CSc1ncccc1C(=O)NCCN1Cc2ccccc2OC(c2ccccc2F)C1 (configuration not stated) | . | . | . | 1% | . | .
C=C(C)COc1ccc(-c2nc(N)ncc2Oc2ccc(OC)cc2)c(O)c1 | 1% | 3 | -3% | -2% | 25µM* | ?
O=C(Nc1ccc2ccccc2c1)c1ccccc1O | . | 2 | 10% | 14µM* | . | ?
c1ccc2c(N3CCCCC3)nc(N3CCCCC3)nc2c1 | 4% | 2 | -13% | ? | -3% | -3%
COc1ccc(CN2CCOc3ccc(C(O)c4cccnc4)cc3C2)c(F)c1 (configuration not stated) | . | . | . | -1% | . | .
N#Cc1c(-c2ccccc2Cl)cc(C2CC2)nc1N | -7% | 2 | -2% | 1% | ? | -13%
Cc1[nH]c(=O)c(C#N)c2c1CSC(C)(C)C2 | -1% | 2 | -5% | 23%[38.3 µM] | 25µM* | -20%
CN(C)c1ccc(/C=C/c2ccnc3ccccc23)cc1Cl | . | . | . | . | 0% | .
COc1cc(-c2cnc3ccccc3c2)cc2c1OCCN(S(=O)(=O)C[C@]13CC[C@H](CC1=O)C3(C)C)C2 | . | . | . | 0% | . | .
COCc1cc(C)n(CC(=O)Nc2ccccc2OC)c(=O)c1C#N | -2% | -1 | 4% | -2% | ? | 5%
Cc1ccc2[nH]c3c(NCc4ccco4)ncnc3c2c1 | -1% | 1 | 1% | 21% | 18µM* | 10%
O=C1C(Cl)=C(N2CCCC2)C(=O)N1c1ccc(F)cc1 | . | 0 | -13% | 0% | 25µM* | 5%
COC(=O)c1ccc(Cn2cnc3c(Cl)ncnc32)cc1 | . | . | . | 1% | . | .
Cc1nc2cc(NC(=O)[C@@H]3C[C@@H](Sc4ccccn4)CN3Cc3ccccc3F)ccc2s1 | . | . | . | 0% | . | .
COc1cc(NC(=O)c2ccc(NC(=O)N3CCSc4ncccc43)cc2)cc(OC)c1 | 1% | . | . | 0% | 32µM* | .
CCCCOc1ncnc2c1[nH]c1ccc(F)cc12 | -1% | 1 | 3% | . | 16µM* | ?
Cc1c(CCO)c(=O)n2c([nH]c3ccccc32)c1C#N | . | -1 | -8% | -3% | 4% | 13%
CCOC(=O)C1CCN(CC(=O)Nc2c(C(=O)OC)[nH]c3ccc(Cl)cc23)CC1 | 0% | 1 | 2% | 1% | 28µM* | 25%
COc1ccc(NC(=O)Cn2c(=O)n(-c3cc(C)cc(C)c3)c(=O)c3oc4ccccc4c32)cc1OC | -4% | . | . | 0% | 21% | .
CC[C@H](C)[C@H](NC(=O)[C@@H](NC(=O)CNC(=O)[C@@H](N)CC(C)C)[C@@H](C)O)C(=O)N1CCC[C@H]1C(=O)NCC(=O)O | . | 0 | . | . | . | -19%
CC(=O)c1ccc(S(=O)(=O)N2CCN(c3nc(-c4cccs4)nc4ccccc34)CC2)cc1 | . | . | . | 1% | -9% | .
Cc1cc(C)n(-c2ncnc3sc4c(c23)CCCC4)n1 | 1% | 2 | 4% | . | -26% | 2%
Cn1c(SCCOc2ccccc2)nnc1-c1ccc(NC(=O)CCc2ccccc2)cc1 | . | . | . | 0% | 7% | .
N#Cc1c(-c2ccccc2)cc(-c2ccc(O)cc2)nc1N | . | 1 | -12% | 2% | 4% | 47%
COCC(=O)N(Cc1cc2cc(OC)ccc2[nH]c1=O)c1ccccc1OC | -2% | 4 | 8% | 2% | 28µM* | -8%
SMILES | Epigenetic reg | Menin-MLL FL inh | MLL CXXC-DNA inh | PINK1 expr mod | ClpP mod | Menin-MLL TR inh
CCn1c(COc2cccc3cccnc23)nnc1SCC(=O)OC | 0% | -1 | 4% | 0% | -22% | ?
COc1ccccc1CO/N=C/c1cccn1-c1nccc(N(C)C)c1C#N | -2% | 4 | 3% | 0% | 1% | 2%
Cc1cn2nc(N)c3ccccc3c2n1 | -7% | -1 | 5% | -1% | 28µM* | -18%
COc1ccc(C(=O)NCCc2nnc3n2CCN(CC2CC=CCC2)CC3)cc1 (configuration not stated) | . | . | . | 0% | . | .
CCC(C)(C)n1nnnc1C(C(C)C)N(Cc1ccco1)Cc1cc2cc3c(cc2[nH]c1=O)OCO3 (configuration not stated) | -2% | ? | 1% | -8%[38.3 µM] | 32µM* | -11%
COc1cc(S(=O)(=O)N2CCN(Cc3ccccc3)CC2)ccc1Br | 0% | -2 | 0% | 0% | ? | 22%
CCOc1ccc(C(=O)O)cc1OC | 0% | 2 | -2% | -3% | -12% | .
CCc1nc(NCC2CCCO2)c(C#N)c2c1COC(C)(C)C2 (configuration not stated) | -1% | 2 | 1% | 0% | 13% | -15%
Cc1cc(=O)oc2cc(OC(C)C(=O)Nc3ccc(C(N)=O)cc3)ccc12 (configuration not stated) | . | . | . | 1% | 4% | .
Cc1cc(C)c2[nH]c(C(=O)N3CCC(n4nccc4NC(=O)C4CC4)CC3)c(C)c2c1 | . | . | -3% | 1% | -1% | .
COC(=O)c1ccc(NC(=S)NC2c3ccccc3CC2O)cc1 (configuration not stated) | 2% | 0 | -1% | -2% | . | 41%
CC(C)(C)Cc1c(-c2ccc(Br)cc2)nc2ccc(Br)cn12 | . | . | . | 40µM* | -4% | .
CCCCN1/C(=C/c2ccc3ccccc3[n+]2CC)Sc2ccccc21 | 3.2µM* | ? | ? | 11µM* | . | ?
Cc1ccc(S(=O)(=O)c2cn(C)c3cc(N4CCCC4)c(F)cc3c2=O)c(C)c1 | -1% | . | . | 2% | 28µM* | .
Cc1csc2nc(=O)c3ccccc3n12 | 2% | 4 | 1% | -2% | 11µM* | 2%
CC(C)(C)c1ccc(S(=O)(=O)N2CCN(c3nc(-c4cccs4)nc4ccccc34)CC2)cc1 | . | . | . | 0% | ? | .
CCOc1ccc(CCNC(=O)c2cnc3sc(N4CCOCC4)nn3c2=O)cc1 | 0% | . | . | 3% | ? | .
Cc1ccccc1/C=C/c1cc[n+](C)cc1 | 5% | 0 | -2% | 2% | -23% | -6%
CCC(=O)Nc1c(S(=O)(=O)c2ccccc2)c2nc3ccccc3nc2n1C(C)c1ccccc1 (configuration not stated) | -1% | 5 | 18% | ? | 32µM* | 5%
Cc1ccccc1CN1c2ccccc2-c2nc(SCC(=O)NCc3ccccc3)ncc2S1(=O)=O | ? | . | . | 1% | 32µM* | .
Cc1ccc(CNc2ccc(N3CCOCC3)cc2)cc1 | . | -1 | 1% | -1% | . | 0%
COc1nc(=O)n(C2OC(CO)C(O)C2O)cc1C (configuration not stated) | . | . | . | -3% | 35µM* | .
Nc1nc(-c2ccccc2)nc2sc3c(c12)CCCC3 | 1% | 5 | 1% | 3% | 32µM* | ?
Cc1cccc(CNC(=O)c2cnn(-c3nccc(-c4cc5ccccc5o4)n3)c2C2CC2)n1 | . | . | . | 5% | . | .
CCOC(=O)c1ccccc1NC(=O)c1cn(-c2ccc(C)c(C)c2)c(=O)c2ccccc12 | -2% | 5 | -1% | 4% | 13µM* | -2%
